Growth data for 39 molecules are collected here from PubChem BioAssay (NCI).

The structures appear in SMILES notation. The panel holds about 83,000 compounds, 20% with a hit somewhere; the sample as a whole holds those more often.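 Results are percent growth after 48 hours of single-concentration exposure. 100 means growth as in untreated cells, lower positive values show inhibition; negative values down to -100 show cell death.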 Active and inactive are the calls of the source. How the source made its calls: active means growth percent below 10; inactive means the rest.

In the first assay the test system is T-47D breast. Description: NCI-60 one-dose screen, 48 h (100 = growth as untreated, 0 = no growth, -100 = all killed). The following applies: 10 µM unless noted.
With `CCn1cc(C(=O)O)c(=O)c2cc(F)c(N3CCN(CC(=O)Nc4ccccc4)C(C)C3)c(F)c21` (stereo unspecified), the growth is 95.4% (inactive). On the same count and under the same terms, the figure for `COC1C(O)CC(OC2CC(OC3CC(O[C@@H]4C(=O)c5c(cc6cc(OC7CC(OC8CC(O)C(O)C(C)O8)C(O)C(C)O7)c(C)c(O)c6c5O)CC4[C@H](OC)C(=O)C(C)=O)OC(C)C3O)OC(C)C2O)OC1C` (stereo partly specified) is -4.93% (active). Still for that read-out and setting: the figure for `Cc1ccc(OCCOCCOCCOc2ccc(C)n(O)c2=S)c(=S)n1O` is 14% (inactive).

For `O=C(Cn1nc(-c2cccc3ccccc23)ccc1=O)NCc1cccc(Cl)c1`, the growth was 9.17% [50 µM] (active). Regarding `CC1(C)CC[C@]23CC[C@]4(C)[C@H](CC[C@@H]5[C@@]6(C)C/C(=C/O)C(=O)C(C)(C)[C@@H]6CC[C@]54C)[C@H]2[C@H]1OC3`, the growth is 114% (inactive). Turning to `Nc1nc(C(=O)N/N=C/c2ccc(F)cc2)nn1-c1ccc(S(N)(=O)=O)cc1`, the growth is 99.3% (inactive). With `CN(C)c1ccc(CNCCO)cc1`, the growth is 55.5% (inactive).

On to `Nc1c(Br)cc2c(c1Br)Cc1cc([N+](=O)[O-])ccc1-2`, for which the growth was 58.3% (inactive).

For the molecule `COC(=O)Cn1c2c(c3c(OC)cccc31)C(=O)c1ccccc1-2`, the growth was 89.7% (inactive). Same read-out and setting: the figure for `O=C(/C=C/c1ccccc1)c1ccc(-n2cc(CN3CCN(c4cc5c(cc4F)c(=O)c(C(=O)O)cn5C4CC4)CC3)nn2)cc1` is 92.9% (inactive). The same measure, in the same setting: the figure for `Cc1cc2oc(/C=C/c3ccccc3)cc(=O)c2c(C)c1Cl` is 87% (inactive); for `Cc1nc(N/N=C/c2cn(-c3ccccc3)nc2-c2cc3ccccc3oc2=O)sc1N=Nc1ccccc1` it is 83.2% (inactive); for `N#Cc1nn(-c2cc(=O)[nH]c3ccc(Br)cc23)c(N)c1C#N` it is 56.1% (inactive). Same read-out and setting: the figure for `CCCCO[C@@H]1C=C2[C@H]3CC(C)(C)C(=O)C[C@]3(C(=O)O[C@@H]3O[C@H](CO[C@@H]4O[C@H](CO)[C@@H](OC5OC(C)C(O)C(O)C5O)[C@H](O)[C@H]4O)[C@@H](O)[C@H](O)[C@H]3O)CC[C@@]2(C)[C@]2(C)CC[C@H]3C(C)(C)C(=O)CC[C@]3(C)[C@@H]12` (stereo partly specified) is 67.4% (inactive); for `CC(=O)c1c(Nc2cccc(F)c2)[nH]c2c(Cl)cc(Cl)c(Cl)c2c1=O` it is -11.1% (active); for `O=c1cc(CP(=O)(O)O)c2cc(O)c(-c3ccccc3)cc2o1` it is 101% (inactive). For the molecule `CC(=O)c1sc(-c2ccc(F)cc2)cc1O`, the growth is 98.4% (inactive). Still for that read-out and setting: the figure for `CC(=O)c1ccc(-n2cc(CN3CCN(c4cc5c(cc4F)c(=O)c(C(=O)O)cn5C4CC4)CC3)nn2)cc1` is 96.4% (inactive); for `COc1ccc(CN2C(=O)OC(C)(COC(C)=O)C2=O)cc1` (stereo unspecified) it is 91.9% (inactive); for `O=C1CCCC1[n+]1ccccc1` (stereo unspecified) it is 43.5% (inactive). Still for that read-out and setting: the figure for `CN(C)CCC(=O)C1CC1` is 97.6% (inactive). In the case of `Nc1ccc(-c2ccncc2)cc1NC(=O)N1CCCC1`, the growth is 81.9% (inactive). As to `O=c1oc2c(cnc3ccccc32)cc1-c1cccc(Cl)c1`, the growth was 107% (inactive).

As for `C/C(=C(\c1ccc(OCCN2CCCCCC2)cc1)c1ccc(OC(=O)c2ccccc2)cc1)c1ccc(Cl)cc1`, the growth is 42.6% (inactive).

`Nc1cccc(-c2ccc(COc3ccc(CC4SC(=O)NC4=O)cc3)cc2)c1` (stereo unspecified): the growth was 50.3% (inactive). Still for that read-out and setting: the figure for `C=C(C)[C@@H]1CC[C@]2(COC3CCCCO3)CC[C@]3(C)[C@H](CC[C@@H]4[C@@]5(C)C=C(C=O)C(=O)C(C)(C)[C@@H]5CC[C@]43C)[C@@H]12` (stereo partly specified) is -48.9% (active); for `O=C1CCCCN1c1ccc(C2=NCCCN2)cc1` it is 57.8% (inactive). On the same count and under the same terms, the figure for `Cc1cc(=O)oc2cc(Oc3nc(Br)cn4c(Br)cnc34)ccc12` is 53.7% (inactive); for `Cc1ccccc1N1CCN(C(=S)c2ccccc2)CC1` it is 89.1% (inactive). The same measure, in the same setting: the figure for `COc1ccc(Cl)cc1Nc1nc(C(F)(F)F)ccc1C(=O)N/N=C/c1ccc([N+](=O)[O-])cc1` is 7.15% (active); for `O=C(Nc1nc(Cl)nc(Nc2ccc(N3CCOCC3=O)cc2)n1)c1ccc(Cl)s1` it is 71.7% (inactive); for `COCCOC(C)C(/C=N/NC(N)=S)=N/NC(N)=S` (stereo unspecified) it is 28.7% (inactive).

The subject of a further assay is BT-549 breast. The assay is described as above. The following applies: 10 µM unless noted.
For the molecule `CCn1cc(C(=O)O)c(=O)c2cc(F)c(N3CCN(CC(=O)Nc4ccccc4)C(C)C3)c(F)c21` (stereo unspecified), the growth is 106% (inactive). Regarding `c1cc(OCCN2CCCCC2)ccc1CNc1ccc2nc(CCC3CCCCC3)[nH]c2c1`, the growth was 73.6% (inactive).

Regarding `COC1C(O)CC(OC2CC(OC3CC(O[C@@H]4C(=O)c5c(cc6cc(OC7CC(OC8CC(O)C(O)C(C)O8)C(O)C(C)O7)c(C)c(O)c6c5O)CC4[C@H](OC)C(=O)C(C)=O)OC(C)C3O)OC(C)C2O)OC1C` (stereo partly specified), the growth is -18.8% (active). Same read-out and setting: the figure for `Cc1ccc(OCCOCCOCCOc2ccc(C)n(O)c2=S)c(=S)n1O` is 50.4% (inactive). On the same count and under the same terms, the figure for `Cn1cc(-c2csc(-c3cn(CCCN4CCOCC4)c4ccc(F)cc34)n2)c2cccnc21` is 71.6% (inactive); for `O=C1c2cccnc2C(=O)c2c1c(C(=O)OCCc1ccccn1)c1ccccn21` it is -35.2% (active). The same measure, in the same setting: the figure for `C#CCOc1cccc(Nc2ncnc3c2ncn3C2CCN(C(=O)CCl)C2)c1` (stereo unspecified) is -62.5% (active); for `O=C(Cn1nc(-c2cccc3ccccc23)ccc1=O)NCc1cccc(Cl)c1` it is 44.3% [50 µM] (inactive).

`CC1(C)CC[C@]23CC[C@]4(C)[C@H](CC[C@@H]5[C@@]6(C)C/C(=C/O)C(=O)C(C)(C)[C@@H]6CC[C@]54C)[C@H]2[C@H]1OC3`: the growth is 111% (inactive). As to `Clc1ccc(-c2cc(-c3ccccc3)nc(N3CCN(CCCNc4ccnc5cc(Cl)ccc45)CC3)n2)cc1`, the growth was 100% (inactive). Turning to `Nc1nc(C(=O)N/N=C/c2ccc(F)cc2)nn1-c1ccc(S(N)(=O)=O)cc1`, the growth is 114% (inactive). The same measure, in the same setting: the figure for `CN(C)c1ccc(CNCCO)cc1` is 75.7% (inactive); for `Nc1c(Br)cc2c(c1Br)Cc1cc([N+](=O)[O-])ccc1-2` it is 110% (inactive); for `COC(=O)Cn1c2c(c3c(OC)cccc31)C(=O)c1ccccc1-2` it is 103% (inactive). On the same count and under the same terms, the figure for `O=C(/C=C/c1ccccc1)c1ccc(-n2cc(CN3CCN(c4cc5c(cc4F)c(=O)c(C(=O)O)cn5C4CC4)CC3)nn2)cc1` is 76.7% (inactive); for `Cc1cc2oc(/C=C/c3ccccc3)cc(=O)c2c(C)c1Cl` it is 101% (inactive); for `Cc1nc(N/N=C/c2cn(-c3ccccc3)nc2-c2cc3ccccc3oc2=O)sc1N=Nc1ccccc1` it is 78.3% (inactive). Still for that read-out and setting: the figure for `Oc1c(CN2CCC(N3CCOCC3)CC2)cc(Cc2cc(CN3CCC(N4CCOCC4)CC3)c(O)c3ncccc23)c2cccnc12` is 33.5% (inactive); for `N#Cc1nn(-c2cc(=O)[nH]c3ccc(Br)cc23)c(N)c1C#N` it is 85.1% (inactive). With `CCCCO[C@@H]1C=C2[C@H]3CC(C)(C)C(=O)C[C@]3(C(=O)O[C@@H]3O[C@H](CO[C@@H]4O[C@H](CO)[C@@H](OC5OC(C)C(O)C(O)C5O)[C@H](O)[C@H]4O)[C@@H](O)[C@H](O)[C@H]3O)CC[C@@]2(C)[C@]2(C)CC[C@H]3C(C)(C)C(=O)CC[C@]3(C)[C@@H]12` (stereo partly specified), the growth is 57.6% (inactive).

With `CC(=O)c1c(Nc2cccc(F)c2)[nH]c2c(Cl)cc(Cl)c(Cl)c2c1=O`, the growth was 8.92% (active). Same read-out and setting: the figure for `O=c1cc(CP(=O)(O)O)c2cc(O)c(-c3ccccc3)cc2o1` is 108% (inactive); for `CC(=O)c1sc(-c2ccc(F)cc2)cc1O` it is 93.8% (inactive); for `CC(=O)c1ccc(-n2cc(CN3CCN(c4cc5c(cc4F)c(=O)c(C(=O)O)cn5C4CC4)CC3)nn2)cc1` it is 102% (inactive). On the same count and under the same terms, the figure for `COc1ccc(CN2C(=O)OC(C)(COC(C)=O)C2=O)cc1` (stereo unspecified) is 107% (inactive); for `O=C1CCCC1[n+]1ccccc1` (stereo unspecified) it is 84.3% (inactive).

In the case of `CN(C)CCC(=O)C1CC1`, the growth is 99.7% (inactive).

`Nc1ccc(-c2ccncc2)cc1NC(=O)N1CCCC1`: the growth is 104% (inactive). Same read-out and setting: the figure for `O=c1oc2c(cnc3ccccc32)cc1-c1cccc(Cl)c1` is 115% (inactive); for `C/C(=C(\c1ccc(OCCN2CCCCCC2)cc1)c1ccc(OC(=O)c2ccccc2)cc1)c1ccc(Cl)cc1` it is 68.5% (inactive); for `Nc1cccc(-c2ccc(COc3ccc(CC4SC(=O)NC4=O)cc3)cc2)c1` (stereo unspecified) it is 58.7% (inactive).

For `C=C(C)[C@@H]1CC[C@]2(COC3CCCCO3)CC[C@]3(C)[C@H](CC[C@@H]4[C@@]5(C)C=C(C=O)C(=O)C(C)(C)[C@@H]5CC[C@]43C)[C@@H]12` (stereo partly specified), the growth is -58.5% (active). Same read-out and setting: the figure for `O=C1CCCCN1c1ccc(C2=NCCCN2)cc1` is 89.6% (inactive); for `Cc1cc(=O)oc2cc(Oc3nc(Br)cn4c(Br)cnc34)ccc12` it is 92.2% (inactive). Still for that read-out and setting: the figure for `C=CN(C(=O)N1CCN(c2cc3c(cc2F)c(=O)c(C(=O)O)cn3C2CC2)CC1)c1nc(-c2ccc(Cl)cc2)cs1` is 63.1% (inactive).

Turning to `Cc1ccccc1N1CCN(C(=S)c2ccccc2)CC1`, the growth is 88.5% (inactive).

Turning to `COc1ccc(Cl)cc1Nc1nc(C(F)(F)F)ccc1C(=O)N/N=C/c1ccc([N+](=O)[O-])cc1`, the growth was 18.6% (inactive). Still for that read-out and setting: the figure for `O=C(Nc1nc(Cl)nc(Nc2ccc(N3CCOCC3=O)cc2)n1)c1ccc(Cl)s1` is 106% (inactive). The same measure, in the same setting: the figure for `COCCOC(C)C(/C=N/NC(N)=S)=N/NC(N)=S` (stereo unspecified) is 90.1% (inactive).
